# Screening data from PubChem BioAssay.
# RORgamma inh: qHTS for inhibitors of ROR gamma transcriptional activity | actives 5.4% (n = 310,000) | Drosophila S2 Gal4-RORgamma UAS-luciferase reporter, 20 h | Nuclear receptor ROR-gamma (Mus musculus), P51450 | Potency, µM (highest dose often 53.6 µM), for the others: at the top dose activity change, negative = inhibition, most hits filed as inhibitors | AID 2551, 2010; also: potency is read from the fitted curve at half-maximal effect; nearly all actives have a fitted effect of over 60% in size
# Target sequence (P51450 whole entry, looked up, the tested form may be a part): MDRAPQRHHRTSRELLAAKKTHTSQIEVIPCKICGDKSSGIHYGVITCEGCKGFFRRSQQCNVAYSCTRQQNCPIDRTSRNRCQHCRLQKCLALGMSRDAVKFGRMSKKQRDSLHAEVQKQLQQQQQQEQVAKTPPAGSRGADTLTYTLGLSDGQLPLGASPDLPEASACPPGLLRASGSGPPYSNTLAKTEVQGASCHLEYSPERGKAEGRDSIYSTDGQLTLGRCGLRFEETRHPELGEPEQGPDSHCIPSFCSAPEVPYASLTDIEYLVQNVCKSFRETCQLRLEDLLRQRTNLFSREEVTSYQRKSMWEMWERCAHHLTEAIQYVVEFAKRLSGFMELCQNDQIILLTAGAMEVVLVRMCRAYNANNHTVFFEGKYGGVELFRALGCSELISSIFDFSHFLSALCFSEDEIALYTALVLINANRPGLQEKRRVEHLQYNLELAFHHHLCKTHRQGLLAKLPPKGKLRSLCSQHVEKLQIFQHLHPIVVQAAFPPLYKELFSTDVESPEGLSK
#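 ROR gamma transcriptional activity was tracked as Gal4-UAS luciferase output in stably transfected Drosophila Schneider cells, with compound added 1 hr before 700 uM copper sulfate induction and a 20 hr ambient-temperature incubation.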
# VP16 counter: VP16 counterscreen qHTS for inhibitors of ROR gamma transcriptional activity; Drosophila S2 Gal4-VP16 UAS-luciferase, luminescence, 20 h; Potency, µM (highest dose often 53.6 µM), for the others: top-dose activity, negative = inhibition, hits mostly inhibitors; actives 3.5% (n = 310,000);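 also: Gal4-VP16 expression switched on by copper sulfate through the metallothionein promoter; potency is read from the fitted curve at half-maximal effect; nearly all actives have a fitted effect of over 50% in size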
# DT40 TDP1 CPT: qHTS for Inhibitors of human tyrosyl-DNA phosphodiesterase 1 (TDP1): qHTS in cells in presence of CPT. actives 12% (n = 420,000). Potency, µM (titrated, usually from 46.2 µM), without a hit: top-dose activity change, negative = growth inhibition, hits mostly inhibitors. chicken DT40 Tdp1-/-;hTDP1 cells + 20 nM CPT, ATP luminescence, 48 h. AID 686979, 2013; also: potency is read from the fitted curve at half-maximal effect; nearly all actives have a fitted effect of over 55% in size
#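 Cell growth measured by CellTiter-Glo luminescence after a minimum 48 h, 37 C compound exposure with 20 nM CPT in Tdp1-knockout DT40 cells stably expressing hTDP1, seeded 400/well; qHTS titration format.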
# IL-1B inflam inh: qHTS for Inhibitors of Inflammasome Signaling: IL-1-beta AlphaLISA Primary Screen; THP-1 LPS/ATP IL-1B secretion, AlphaLISA, 16 h; active compounds read low; activity change, % at 57.5 µM; actives 4.7% (n = 360,000); AID 743279, 2014; in the data active = activity change below about -50%; inconclusive = mostly about -30% to -49%
#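 THP-1 cells pretreated 1 hr with compounds (up to 57.5 uM final), then stimulated with LPS (250 ng/mL final) plus ATP (1.25 mM final); secreted IL-1B measured by AlphaLISA after 16 hr, decreased signal indicating inhibition.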
# DT40 TDP1 no CPT: qHTS for Inhibitors of human tyrosyl-DNA phosphodiesterase 1 (TDP1): qHTS in cells in absence of CPT | DT40 Tdp1-/- hTDP1 cells, no CPT, ATP luminescence, 48 h | Potency, µM (doses to about 46.2 µM), without a hit: top-dose activity change, negative = growth inhibition, hits mostly inhibitors | actives 15% (n = 420,000) | AID 686978, 2013; also: potency is read from the fitted curve at half-maximal effect; nearly all actives have a fitted effect of over 55% in size
#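 Growth kinetics read by CellTiter-Glo luminescence after ≥48 hr at 37 °C. Cells: DT40 Tdp1-/- stably carrying human TDP1, 400 per well, compound exposure in the absence of CPT (DMSO vehicle).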
# ELG1 DNA repair: qHTS screen for small molecules that inhibit ELG1-dependent DNA repair in human embryonic kidney (HEK293T) cells expressing luciferase-tagged ELG1; HEK293T ELG1-luciferase reporter, luminescence, 16 h; DNA damage induced by 5-fluorouridine; Potency, µM (top dose mostly 46.1 µM), for inactives: top-dose activity change, negative = inhibition, hits mostly inhibitors; actives 2.3% (n = 330,000); AID 504467, 2011; also: potency is read from the fitted curve at half-maximal effect; nearly all actives have a fitted effect of over 55% in size
#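 Cells (2,000 per well) received 5-fluorouridine plus test compound or DMSO and were incubated 16 hr at 37 °C, 5% CO2. Luciferase activity was read by luminescence 30 min after ONE-Glo addition; signal suppression marked inhibition of damage-induced ELG1 function.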
# The depositor's hits bear a star; u = inconclusive; x = not tested or not shown; [ ] = remark or other dose. The list is not random: actives were taken first. Their share in the collection is about 21%. Unless noted, calls follow the shape of the dose curve; as a rule, active = well fitted curve in the direction sought with a large enough effect; inconclusive = small, poorly fitted or top-dose-only effect, or another doubt; inactive = no such curve, though single readings can be large; an effect the other way counts as inactive or inconclusive. % is scaled to controls: 0 for no effect and ±100 for the full control effect.
SMILES,RORgamma inh,VP16 counter,DT40 TDP1 CPT,IL-1B inflam inh,DT40 TDP1 no CPT,ELG1 DNA repair
CCn1c2ccccc2c2cc(N=C3SC(CC(=O)Nc4ccccc4OC)C(=O)N3C)ccc21 (configuration not stated),12%,1%,u,24,26µM*,u
Cc1cc2n(n1)CCCN2C(=O)Nc1ccccc1C(F)(F)F,x,x,-20%,x,-18%,x
O=C(NC1CC1)c1cc(-c2ccc(Br)cc2)nc2ccccc12,x,x,u,3,15µM*,u
Cn1nc(C(F)(F)F)c(-c2cccc(C(F)(F)F)c2)c1NC(=O)Nc1ccc(F)cc1,40%,-8%,16µM*,-1,15µM*,-25%
Fc1ccc(NC(=S)N2CCc3ccccc3C2)c(F)c1,u,u,-12%,47,-18%,3%
COc1cccc(Cc2nc3ccccc3nc2SCC(=O)N2CCN(c3ccccc3)CC2)c1,x,x,u,x,23µM*,x
Cn1c(=O)c2c(nc(N3CCN(Cc4ccccc4)CC3)n2CCSc2ncccn2)n(C)c1=O,39%,0%,x,x,x,5.2µM*
CNC(=O)c1ccc(-c2sc3nc(N4CCOCC4)c4c(c3c2N)CCCC4)o1,-11%,3%,21µM*,5,15µM*,u
O=c1c(-c2ccccc2)nc2cnc(Nc3ccccc3)nc2n1Cc1cccs1,-3%,-4%,-10%,x,19%,x
O=C(Cn1cnc2sc(-c3ccccc3)cc2c1=O)NCCc1ccccc1,-1%,u,u,41,u,u
COc1ccc(N2CCN(C(=O)c3ccc4c(c3)CCN4S(C)(=O)=O)CC2)cc1,x,x,u,-4,u,x
O=[N+]([O-])c1ccc(-c2ccc(/C=N/Nc3nc(N4CCCCC4)nc(N4CCCCC4)n3)o2)cc1,-7%,0%,u,14,21µM*,4%
O=C(CNc1cccc(C(F)(F)F)c1)N/N=C/c1cn(-c2ccccc2)nc1-c1ccccc1,u,u,16µM*,u,u,7%
Nc1c(-c2nc(-c3ccccc3Cl)no2)nnn1-c1ccccc1C(F)(F)F,x,x,2%,x,-8%,x
COc1cc(/C=C/C(=O)OCC(=O)c2ccc[nH]2)ccc1O,x,x,-7%,-21,-24%,x
COc1ccc([C@H]2C[C@H](n3cc(C4CC4)nn3)[C@@H](O)CN2C(=O)C2CCCCC2)cc1,x,x,-6%,-16,3%,x
CC(Oc1ccc(Cl)cc1Cl)C(=O)NC(=S)N1CCc2ccccc21 (configuration not stated),0.71µM*,0.89µM*,u,30,u,4%
CCSc1ncc(Cl)c(C(=O)Nc2c(C(=O)Nc3ccc(Cl)cc3)oc3ccccc23)n1,x,x,7%,x,5%,x
COc1ccccc1Oc1ccc(-c2cnc3ccccc3n2)cc1[N+](=O)[O-],u,1%,23µM*,-5,7.3µM*,-14%
CC(C)NC(=O)c1sc2ncccc2c1-n1cccc1,x,x,u,x,2.6µM*,x
CC(C)(C)c1ccc(CC(=O)N2CCC2(C)C(=O)NS(=O)(=O)c2ccc(Cl)s2)cc1 (configuration not stated),x,x,8%,0,-3%,x
